TEAD-YAP block: TEAD-YAP interaction inhibition | inhibition, % at 9.12 µM | AID 1259422 | HEK-TIYL cells, TEAD-Gal4/YAP UAS-luciferase luminescence | hit rate 1.4% among 640,000; in the data active = inhibition above about 32%
FBW7 act: human FBW7 E3 ligase activation, primary screen. AlphaScreen FBW7–phospho-cyclin E peptide binding, activator screen. Q969H0. normalized activity (activation), % at 26.1 µM. hit rate 0.13% among 650,000; in the data active = normalized activity above about 1.9%;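 also: purified mutant Fbw7 with reduced substrate affinity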
MITF inh: inhibitors of human MITF | hit rate 0.91% among 650,000 | AlphaScreen MITF homodimerization, bead proximity signal | O75030 | inhibition, % at 2.6 µM | AID 1259374; in the data active = inhibition above about 50%
Target sequence (O75030 whole entry, looked up): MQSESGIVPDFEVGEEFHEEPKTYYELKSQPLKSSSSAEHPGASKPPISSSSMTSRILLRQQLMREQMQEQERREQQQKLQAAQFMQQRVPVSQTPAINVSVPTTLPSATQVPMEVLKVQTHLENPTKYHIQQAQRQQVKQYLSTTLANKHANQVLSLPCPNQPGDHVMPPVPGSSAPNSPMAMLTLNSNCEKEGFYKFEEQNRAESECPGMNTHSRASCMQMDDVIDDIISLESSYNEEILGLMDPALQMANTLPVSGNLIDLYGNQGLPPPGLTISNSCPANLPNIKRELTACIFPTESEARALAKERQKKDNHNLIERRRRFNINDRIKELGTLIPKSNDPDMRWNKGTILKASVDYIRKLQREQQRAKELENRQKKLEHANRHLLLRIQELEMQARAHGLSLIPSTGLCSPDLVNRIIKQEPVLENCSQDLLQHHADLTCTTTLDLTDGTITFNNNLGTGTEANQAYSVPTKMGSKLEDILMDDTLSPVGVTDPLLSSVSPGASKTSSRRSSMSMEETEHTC
GPR151 ag: activators of human GPR151 | Q8TDV0 | PathHunter beta-arrestin GPR151 cells, luminescence | activation, % at 11.2 µM | hit rate 1% among 650,000; in the data active = activation above about 4.9%
Numbers stand for hits; - = inactive. Most compounds without a hit are left out; they make up all but 3.5% or so of the library.

SMILES | TEAD-YAP block | FBW7 act | MITF inh | GPR151 ag
CC(NC(=O)/C(=C\c1ccc2c(c1)OCO2)NC(=O)c1ccco1)C(=O)O (stereo not given) | - | - | - | -
O=C(Nc1cccc(-c2nc3ccccc3s2)c1)c1ccccc1[N+](=O)[O-] | - | - | - | -
Cc1c(C(=O)Nc2ccc3oc(-c4ccncc4)nc3c2)cccc1[N+](=O)[O-] | - | - | - | -
CCOCC(=O)Nc1cc([N+](=O)[O-])ccc1OC | - | - | - | -
CC/C(C)=N\NC(=O)c1cc(OC)c(OC)c(OC)c1 | 58.0 | - | - | -
Cc1c(Cl)cccc1NC(=O)C1CCN(C(=O)Cc2ccccc2)CC1 | - | - | - | -
Nc1ncnc(N2CCCCCC2)c1[N+](=O)[O-] | 49.3 | - | - | -
Cc1c(C)n(C(=O)CN2CCN(c3ccccn3)CC2)c2ccccc12 | - | - | - | -
CCCCOC(=O)c1ccc(NC(=O)/C=C/c2ccco2)cc1 | - | - | - | -
CC1=NOC(=O)/C1=C/c1ccc(OCc2ccc(Cl)cc2)cc1 | - | - | 56 | -
Cc1ccoc1C(=O)N1CCCC(CCC(=O)N2CCN(c3ccccn3)CC2)C1 (stereo not given) | - | - | - | -
Fc1ccc(N2CN(Cc3ccco3)CNC2=S)cc1 | - | - | - | -
COc1ccc(CC(=O)Nc2cc3cc(-c4cnn(C)c4)ccc3cn2)cc1 | 72 | - | - | -
COc1ccc(-c2cnc(SCC(=O)Nc3cccc(F)c3)n2C)cc1 | 33 | - | - | -
CC(C)(C)C1CCc2c(sc(NC(=O)c3ccco3)c2C(=O)O)C1 (stereo not given) | 90 | - | - | -
COc1ccc(C2C(C(=O)N3CCC(C)CC3)c3ccccc3C(=O)N2Cc2ccc(F)cc2)cc1 (stereo not given) | - | - | - | -
COc1ccc(C2Nc3ccc(C(=O)O)cc3C3C=CCC32)cc1 (stereo not given) | - | - | 72.8 | -
NC(=O)c1cccc(-c2cnc3c(N4CCOCC4)nccn23)c1 | - | - | - | -
CCCN1CCc2nnc(CCNC(=O)c3ccco3)n2CC1 | - | - | - | -
COc1cccc(-c2ccc(=O)n(CC(=O)Nc3ccc(C(=O)N4CCCC4)cc3)n2)c1 | - | - | - | -
CN(c1ccccc1)c1nc(Nc2ccccc2)nc(N2CCOCC2)n1 | - | - | - | -
CC(=O)Nc1ccc(Nc2nc(-c3ccc(C(=O)NC4CC4)cc3)nc3c2ncn3-c2ccccc2)cc1 | 48 | - | - | -
O=C1CC(NCc2cccc(F)c2)C(=O)N1c1ccccc1 (stereo not given) | - | - | - | -
O=c1[nH]cnc2[nH]c(=S)[nH]c12 | - | - | - | -
Cc1c(C(=O)NCc2ccccc2Cl)oc2ccc(S(=O)(=O)N3CCOCC3)cc12 | - | 2.4 | - | -
SMILES | TEAD-YAP block | FBW7 act | MITF inh | GPR151 ag
Nc1ccc2c(c1)OC1(CCCC1)O2 | 93.7 | - | - | -
COc1cc(S(=O)(=O)N2CCCc3ccccc32)ccc1Cl | 58.4 | - | - | -
Cc1ccc(CNC(=O)CSc2nc(NC3CCCCC3)c3ccccc3n2)cc1 | - | - | - | -
CN1CCN(C(c2cccs2)c2ccc3cccnc3c2O)CC1 (stereo not given) | 88 | - | - | -
Cc1cc(NC(=O)CSc2nnc(-c3ccco3)c(-c3ccco3)n2)no1 | 32.4 | - | - | -
O=C(NCc1cccs1)C1CCN(C(=O)Nc2ccc(Cl)cc2)CC1 | - | 2.4 | - | -
O=C(Nc1cccc(O)c1)c1ccc(Br)cc1 | 36.4 | - | - | -
Clc1nc(N2CCOCC2)nc(N(c2ccccc2)c2ccccc2)n1 | - | - | - | -
COc1ccccc1NC(=O)CSc1nc2ccccc2c(=O)[nH]1 | - | - | - | -
Cc1c(Cl)sn(-c2ccc(Cl)cc2)c1=O | 40 | - | - | -
Cc1ccc(NC(=O)CN(c2ccc(F)c(Cl)c2)S(C)(=O)=O)cc1 | - | - | - | -
COc1ccccc1/C=C/C(=O)c1ccc(O)cc1 | - | - | - | -
COc1ccc(-c2ccc(NS(=O)(=O)c3cc(C)cc(C)c3)cc2)nn1 | - | 1.9 | - | -
NNC(=O)c1cccc(-n2nc(Cl)c3cc(Nc4ccccc4F)ccc32)c1 | - | - | - | -
CCNc1nc(NCC)n2c(SCC(=O)Nc3cccc(Cl)c3C)nnc2n1 | - | - | 75.8 | -
CCOC(=O)CCCN1C(=O)S/C(=C/c2ccc(OC)cc2)C1=S | 47 | - | - | -
O=C(CCCc1nc2ccccc2c(=O)[nH]1)NCc1ccc2c(c1)OCO2 | - | - | - | -
CC(=O)Nc1nc(-c2ccc3c(c2)CCN3C(=O)C2CC2)c(C)s1 | 75.1 | - | - | -
COc1cc(OC)cc(C(=O)Nc2ccc3oc(-c4ccc(OC)c(Br)c4)nc3c2)c1 | - | - | - | -
O=C(NCc1cccnc1)/C(=C/c1ccc(-c2ccc(Cl)cc2)o1)S(=O)(=O)c1ccccc1 | 56.2 | - | - | -
Cc1cc(Cl)ccc1OCCCC(=O)N(CCC#N)CCC#N | - | - | - | -
CCC(=O)NC(c1cccs1)c1cc(Cl)c2cccnc2c1O (stereo not given) | - | - | - | -
Cc1ccc(-c2c(C)nn3c(NCCCO)c(C)c(C)nc23)cc1 | - | - | - | -
CCCCCOc1ccc(N/C(N)=N/c2nc(C)cc(C)n2)cc1 | 37 | - | - | -
CCOC(=O)C1=C(C)NC(SCC(N)=O)=C(C#N)C1c1cccs1 (stereo not given) | - | - | - | -
SMILES | TEAD-YAP block | FBW7 act | MITF inh | GPR151 ag
Nc1[nH]ncc1-c1ccc(NC(=O)C2COc3ccc(F)cc3C2)cc1 (stereo not given) | 46.9 | - | - | -
COc1ccc(/C(C)=N/Nc2ccc(C(=O)O)cc2)c(OC)c1 | 48 | - | - | -
CS(=O)(=O)N(CC(=O)N1CCN(c2ccc(F)cc2)CC1)Cc1ccc(Cl)cc1 | - | - | - | -
OC[C@@H]1CCCN1c1ccnc2c(-c3ccccc3F)cnn12 | 90.3 | - | - | -
CN(C)CCNc1ccnc2c(-c3ccccc3F)cnn12 | 62.6 | - | - | -
CC(=O)Nc1ccc(NC(=O)c2c(C)nn(-c3ccccc3)c2-n2cccc2)cc1 | - | - | - | -
Nc1nc(NCCOc2ccccc2)cc(-c2csc3ccccc23)n1 | 41.9 | - | - | -
CC(C)c1ccc(C2NN=C(c3ccccc3)S2)cc1 (stereo not given) | 70 | - | - | -
COc1ccc(C2=CC(c3cc(OC)c(OC)c(OC)c3)n3ncnc3N2)cc1OC (stereo not given) | 54 | - | - | -
CN1CCN(Cc2cc(CSc3ccccc3)c3cccnc3c2O)CC1 | 80.7 | - | 64.8 | -
CCCOc1ccc(C(=O)Nc2nc3ccccc3s2)cc1 | - | - | - | -
Cc1nc(C)n(-c2ccc(Nc3nccc(N(C)Cc4ccccc4)n3)cc2)n1 | 51 | - | - | -

Assay outcomes as filed in PubChem.
